Experimental data from PubChem BioAssay AID1159580 (chemical genetic matrix, 2015).
Out of some 5,500 compounds screened, about 2,000 (36%) were called active. Not shown: some 18% with an inconclusive outcome. Rule as the data show it: active = normalized growth mostly below about 0.91 (no sharp cut-off); inconclusive = no clear call, values can overlap the other calls; inactive = mostly above about 0.92. The list shows a part of the results.

Assay: chemical genetic growth profiling, strain panel (AID 1159580);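 also: tested at 20 µM; growth read once vehicle control cultures reached saturation at 30 °C; 1 = growth at the plate median or of vehicle wells; lower values mean less growth of the strain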
Conditions: growth OD

Measured: normalized growth

COc1cc2cc[n+]3cc4c(OC)c(OC)ccc4cc3c2cc1OC
inactive: S. cerevisiae deletion strains, locus YJR075W, strain HOC1, stronger effect = lower value 0.979 | S. cerevisiae deletion strains, locus YKL009W, strain mrt4, stronger effect = lower value 0.965 | S. cerevisiae deletion strains, locus YKL068W, stronger effect = lower value 0.963 | S. cerevisiae deletion strains, locus YKL085W, strain MDH1 (second series), stronger effect = lower value 0.992 | S. cerevisiae deletion strains, locus YKL085W, strain MDH1, stronger effect = lower value 0.992 | S. cerevisiae deletion strains, locus YKL160W, strain elf1, stronger effect = lower value 0.976 | S. cerevisiae deletion strains, locus YKL190W, strain CNB1, stronger effect = lower value 0.982 | S. cerevisiae deletion strains, locus YKR001C, strain vps1, stronger effect = lower value 0.99 | S. cerevisiae deletion strains, locus YKR026C, strain gcn3, stronger effect = lower value 0.985 | S. cerevisiae deletion strains, locus YKR091W, strain srl3, stronger effect = lower value 0.976 | S. cerevisiae deletion strains, locus YLL001W, strain dnm1, stronger effect = lower value 0.965 | S. cerevisiae deletion strains, locus YLL026W, stronger effect = lower value 0.97 | S. cerevisiae deletion strains, locus YLL041C, strain sdh2, stronger effect = lower value 0.99 | S. cerevisiae deletion strains, locus YLR027C, strain aat2, stronger effect = lower value 0.962 | S. cerevisiae deletion strains, locus YLR039C, strain RIC1, stronger effect = lower value 0.938 | S. cerevisiae deletion strains, locus YLR058C, strain SHM2, stronger effect = lower value 0.985 | S. cerevisiae deletion strains, locus YLR102C, strain apc9, stronger effect = lower value 0.959 | S. cerevisiae deletion strains, locus YLR113W, strain HOG1, stronger effect = lower value 1.02 | S. cerevisiae deletion strains, locus YLR221C, strain rsa3, stronger effect = lower value 0.968 | S. cerevisiae deletion strains, locus YLR258W, strain gsy2, stronger effect = lower value 0.993 | S. cerevisiae deletion strains, locus YLR262C, strain YPT6 (second series), stronger effect = lower value 1.01 | S. cerevisiae deletion strains, locus YLR262C, strain YPT6, stronger effect = lower value 0.926 | S. cerevisiae deletion strains, locus YLR268W, strain sec22, stronger effect = lower value 1 | S. cerevisiae deletion strains, locus YLR320W, strain mms22, stronger effect = lower value 0.979 | S. cerevisiae deletion strains, locus YLR330W, strain CHS5, stronger effect = lower value 0.977 | S. cerevisiae deletion strains, locus YLR342W, strain FKS1 (second series), stronger effect = lower value 0.96 | S. cerevisiae deletion strains, locus YLR342W, strain FKS1, stronger effect = lower value 0.981 | S. cerevisiae deletion strains, locus YLR357W, strain rsc2, stronger effect = lower value 0.95 | S. cerevisiae deletion strains, locus YLR370C, strain arc18, stronger effect = lower value 0.981 | S. cerevisiae deletion strains, locus YLR371W, strain rom2, stronger effect = lower value 0.952 | S. cerevisiae deletion strains, locus YLR384C, strain iki3, stronger effect = lower value 0.977 | S. cerevisiae deletion strains, locus YLR418C, strain cdc73, stronger effect = lower value 1 | S. cerevisiae deletion strains, locus YML016C, strain PPZ1, stronger effect = lower value 0.985 | S. cerevisiae deletion strains, locus YML032C, strain rad52, stronger effect = lower value 0.955 | S. cerevisiae deletion strains, locus YML120C, strain ndi1, stronger effect = lower value 0.978 | S. cerevisiae deletion strains, locus YML124C, strain tub3, stronger effect = lower value 0.985 | S. cerevisiae deletion strains, locus YMR058W, strain fet3, stronger effect = lower value 0.973 | S. cerevisiae deletion strains, locus YMR078C, strain ctf18, stronger effect = lower value 0.986 | S. cerevisiae deletion strains, locus YMR125W, strain sto1, stronger effect = lower value 0.938 | S. cerevisiae deletion strains, locus YMR129W, stronger effect = lower value 0.987 | S. cerevisiae deletion strains, locus YMR205C, strain PFK2, stronger effect = lower value 0.961 | S. cerevisiae deletion strains, locus YMR223W, strain ubp8, stronger effect = lower value 0.97 | S. cerevisiae deletion strains, locus YMR231W, strain pep5, stronger effect = lower value 0.988 | S. cerevisiae deletion strains, locus YMR263W, strain SAP30, stronger effect = lower value 0.988 | S. cerevisiae deletion strains, locus YMR307W, strain GAS1, stronger effect = lower value 1.1 | S. cerevisiae deletion strains, locus YNL067W, strain RPL9B, stronger effect = lower value 0.982 | S. cerevisiae deletion strains, locus YNL071W, strain lat1, stronger effect = lower value 0.988 | S. cerevisiae deletion strains, locus YNL128W, strain TEP1, stronger effect = lower value 0.995 | S. cerevisiae deletion strains, locus YNL153C, strain GIM3, stronger effect = lower value 0.999 | S. cerevisiae deletion strains, locus YNL183C, strain NPR1, stronger effect = lower value 0.95 | S. cerevisiae deletion strains, locus YNL209W, strain ssb2, stronger effect = lower value 0.982 | S. cerevisiae deletion strains, locus YNL233W, strain BNI4, stronger effect = lower value 1 | S. cerevisiae deletion strains, locus YNL248C, strain rpa49, stronger effect = lower value 0.968 | S. cerevisiae deletion strains, locus YNL250W, strain rad50, stronger effect = lower value 0.968 | S. cerevisiae deletion strains, locus YNL271C, strain bni1, stronger effect = lower value 0.975 | S. cerevisiae deletion strains, locus YNL298W, strain CLA4, stronger effect = lower value 0.984 | S. cerevisiae deletion strains, locus YNL307C, strain MCK1, stronger effect = lower value 0.985 | S. cerevisiae deletion strains, locus YNL322C, strain KRE1 (second series), stronger effect = lower value 0.959 | S. cerevisiae deletion strains, locus YNL322C, strain KRE1, stronger effect = lower value 0.98 | S. cerevisiae deletion strains, locus YNR049C, strain mso1, stronger effect = lower value 0.972 | S. cerevisiae deletion strains, locus YNR052C, strain pop2, stronger effect = lower value 0.98 | S. cerevisiae deletion strains, locus YOL006C, strain TOP1, stronger effect = lower value 1.02 | S. cerevisiae deletion strains, locus YOL012C, strain htz1 0.901 | S. cerevisiae deletion strains, locus YOL147C, strain pex11, stronger effect = lower value 0.988 | S. cerevisiae deletion strains, locus YOR001W, strain rrp6, stronger effect = lower value 0.987 | S. cerevisiae deletion strains, locus YOR061W, strain CKA2, stronger effect = lower value 0.98 | S. cerevisiae deletion strains, locus YOR069W, strain VPS5, stronger effect = lower value 0.993 | S. cerevisiae deletion strains, locus YOR070C, strain gyp1, stronger effect = lower value 0.984 | S. cerevisiae deletion strains, locus YOR080W, strain dia2, stronger effect = lower value 0.965 | S. cerevisiae deletion strains, locus YOR083W, strain WHI5, stronger effect = lower value 0.964 | S. cerevisiae deletion strains, locus YOR106W, strain vam3, stronger effect = lower value 0.998 | S. cerevisiae deletion strains, locus YOR136W, strain idh2, stronger effect = lower value 0.986 | S. cerevisiae deletion strains, locus YOR144C, strain elg1, stronger effect = lower value 0.983 | S. cerevisiae deletion strains, locus YOR184W, strain ser1, stronger effect = lower value 0.933 | S. cerevisiae deletion strains, locus YOR231W, strain MKK1, stronger effect = lower value 1.03 | S. cerevisiae deletion strains, locus YOR265W, strain rbl2, stronger effect = lower value 0.989 | S. cerevisiae deletion strains, locus YOR270C, strain vph1, stronger effect = lower value 0.937 | S. cerevisiae deletion strains, locus YOR290C, strain snf2, stronger effect = lower value 0.946 | S. cerevisiae deletion strains, locus YOR316C, strain cot1, stronger effect = lower value 0.988 | S. cerevisiae deletion strains, locus YPL051W, strain arl3, stronger effect = lower value 0.997 | S. cerevisiae deletion strains, locus YPL055C, strain LGE1, stronger effect = lower value 0.984 | S. cerevisiae deletion strains, locus YPL078C, strain atp4, stronger effect = lower value 0.986 | S. cerevisiae deletion strains, locus YPL106C, strain sse1, stronger effect = lower value 0.953 | S. cerevisiae deletion strains, locus YPL240C, strain hsp82, stronger effect = lower value 0.982 | S. cerevisiae deletion strains, locus YPL256C, strain CLN2, stronger effect = lower value 1.03 | S. cerevisiae deletion strains, locus YPR119W, strain clb2, stronger effect = lower value 0.979 | S. cerevisiae deletion strains, locus YPR141C, strain kar3, stronger effect = lower value 0.988 | S. cerevisiae deletion strains, locus YPR163C, strain tif3, stronger effect = lower value 0.988 | S. cerevisiae deletion strains, locus YPR167C, strain met16, stronger effect = lower value 0.984 | S. cerevisiae deletion strains, strain wtn01, stronger effect = lower value 0.971 | S. cerevisiae strains, strain wild type, stronger effect = lower value 0.985
